The structures appear in SMILES notation. Among all 340,000 compounds or so, about 1,000 (0.29%) were called active. Not all results are given here. Results with a measured potency or affinity are listed apart. A number with no mark means an inactive call. Cut-off read from the data, not from the text of the source: inconclusive = inhibition above about 27% without an active follow-up result; inactive = below that.

The nature of this experiment: H1N1 influenza NS1A inhibitors, functional cell based assay (AID 504329). As to conditions: percent inhibition, at 12.5 µM, hits give high values.
For the molecule `COc1ccc(NC(=O)COC(=O)c2ccc3ccccc3n2)cc1`, the inhibition is -0.01%. Take `CCN(CC)c1ccc(NC(=O)COC(=O)c2ccc3ccccc3n2)cc1`: the inhibition is 17.3%. With `O=C(Nc1ccn(CCCNCc2ccccc2)c(=O)n1)OCc1ccccc1`, the inhibition is -1.35%.

Regarding `COc1cc(CN2CC=C(c3ccc(F)cc3)CC2)cc(OC)c1`, the inhibition is -3.66%. In the case of `CCN(CC)c1ccc(CN2CC=C(c3ccc(F)cc3)CC2)cc1`, the inhibition is 23.1%. With `N[C@@H](Cc1ccc(O)cc1)c1nnc([C@H](CO)NC(=O)C2CCNCC2)o1`, the inhibition is -21.5%.

In the case of `COc1ccccc1C=NNC(=O)c1ccccc1OCCOc1ccccc1`, the inhibition is -1.44%.

For the molecule `COc1ccc(CCc2nnc(N)s2)cc1OC`, the inhibition is -1.61%.

As for `CCOC(=O)c1cc(-c2ccc(Cl)s2)[nH]n1`, the inhibition was 0.06%. On to `Cn1cccc1/C=C1\C(=O)NC(=O)N(Cc2ccco2)C1=O`, for which the inhibition is 3.7%.

On to `O=C1NC(=O)N(Cc2ccco2)C(=O)/C1=C/C=C/c1ccco1`, for which the inhibition was -3.06%. The figure for `NC(=O)C1CCN(/C=C2\C(=O)NC(=O)N(Cc3ccco3)C2=O)CC1` is -5.38%; for `CCN(CC)c1ccc(/C=C2/C(=O)NC(=O)N(Cc3ccco3)C2=O)cc1` it is 7.25%. On to `COC(=O)c1ccc(NC(=O)CNS(=O)(=O)c2cccs2)cc1`, for which the inhibition is 1.39%. Take `COc1cc(C(=O)N/N=C(\c2ccccc2)c2ccccn2)cc(OC)c1OC`: the inhibition was 8.37%. As for `COc1ccc(C(=O)N/N=C/c2ccccn2)cc1OC`, the inhibition was 0.68%. The figure for `COc1cc(NC(=O)c2ccccn2)cc(OC)c1OC` is -8.83%; for `COc1ccc(C(=O)N/N=C(\C)CC(=O)Nc2ccccn2)cc1OC` it is 1.35%; for `COc1ccc(NC(=S)N2CCN(Cc3ccccc3)CC2)c(OC)c1` it is -3.28%. Take `Fc1cccc(-c2oncc2-c2nnnn2-c2ccc(Cl)cc2)c1`: the inhibition is 12.9%. As for `CCOC(=O)c1ccc(NC(=O)CCNS(=O)(=O)c2cc(Br)cnc2N)cc1`, the inhibition is 1.26%.

For `CN1CCN(C2=C(Cl)C(=O)c3ccccc3C2=O)CC1`, the inhibition is -8.61%.

As to `O=C1C(Cl)=C(N2CCC(C(=O)O)CC2)C(=O)c2ccccc21`, the inhibition was 0.19%.

Consider `C[C@H](CO)N1C[C@H](C)[C@H](CN(C)Cc2ccccc2)Oc2c(NC(=O)Nc3ccc(F)cc3)cccc2C1=O`, for which the inhibition was -3.95%. As for `Cc1ccc(C(=O)OCC(=O)c2ccc(Cl)s2)s1`, the figure is 1.17%; as for `CC1(C)CC(NC(=O)C23CCC(C)(C2Br)C3(C)C)CC(C)(C)N1` (stereo not drawn), -5.71%.

`CCN1C(=O)/C(=C/C=C2/Sc3ccc4ccccc4c3N2CCO)SC1=S`: the inhibition is -5.98%. In the case of `CCN1C(c2ccccc2)=C(c2ccccc2)S/C1=C\C=C1/SC(=S)N(C)C1=O`, the inhibition was 15.8%.

Take `CCCCCC/C=C/c1ccc(OC)c([C@H]2[C@H]3C=CC[C@@H](C)[C@@H]3C(=O)N2Cc2ccccc2)c1`: the inhibition is 6.03%. For the molecule `CCN1/C(=C\c2ccc3ccccc3[n+]2CC)Sc2cc(C)ccc21`, the inhibition was 11.8%.

On to `CCN1/C(=C/c2ccc3cc(C)ccc3[n+]2CC)Sc2cc(C)ccc21`, for which the inhibition is 19.4%. On to `Cc1cc(C)nc(NS(=O)(=O)c2ccc(NS(=O)(=O)c3ccc(C#N)cc3)cc2)n1`, for which the inhibition is -5.4%. As for `COC(=O)CNC(=O)CN(c1ccc(OC)cc1OC)S(=O)(=O)c1ccccc1`, the inhibition was -1.66%. The figure for `Cc1cccc(NC(=O)Cn2c(O)c(N=NC(=O)c3ccncc3)c3ccccc32)c1` is -15.6%; for `O=C1NC(c2ccncc2)Nc2sc3c(c21)CCCC3` (stereo not drawn) it is 2.95%. Consider `CN1CCc2c(sc3c2C(=O)NC(c2ccccc2)N3)C1` (stereo not drawn), for which the inhibition was -3.09%. As for `CN1CCc2c(sc3c2C(=O)NC(c2cccs2)N3)C1` (stereo not drawn), the figure is 1.19%; as for `O=C1NC(c2cccs2)Nc2sc3c(c21)CCCC3` (stereo not drawn), 3.69%. For the molecule `CCN1C(=O)/C(=C2\SC(N3CCCCC3)=NC2=O)c2ccccc21`, the inhibition was 14.1%.

For the molecule `CCCCN1C(=O)/C(=C2\SC(N3CCOCC3)=NC2=O)c2ccccc21`, the inhibition is 8.19%. The figure for `CN1C(=O)/C(=C2\SC(N3CCCCCC3)=NC2=O)c2ccccc21` is 20.3%; for `CCN1C(=O)/C(=C2\SC(N3CCOCC3)=NC2=O)c2ccccc21` it is 23.1%. The figure for `COC(=O)c1sccc1NC(=O)c1ccc(Br)o1` is 3.08%; for `Cc1nc2ccccc2c(=O)n1NC(=O)c1cc(Br)ccc1Cl` it is 3.26%; for `CCOC(=O)c1c(NC(=O)CNCCO)sc(C)c1C` it is -0.57%.

Regarding `CN(CCCNC(=O)c1cc2c(=O)[nH]c3ccccc3c2n1C)Cc1ccccc1`, the inhibition is -0.58%. For `CCN1CCN(C(=O)c2cc(-c3ccc(Cl)s3)nc3ccccc23)CC1`, the inhibition was -3.92%. As for `COc1cc(C(=O)OCC(=O)NC(=O)c2cccn2C)ccc1OC(F)F`, the figure is 5.75%; as for `COc1ccc(Oc2ccccc2/C=N/O)cc1`, -9.31%; as for `COc1ccc2nc(-c3ccccn3)[nH]c2c1`, -6.69%. `CC(C)(C)c1cc(=O)[nH]c(SCc2ccccc2)n1`: the inhibition is -17.8%. Turning to `Cn1nc(C(F)(F)F)c(CO)c1Sc1ccc(F)cc1`, the inhibition is 5.51%. For the molecule `CN(CCCS(=O)(=O)[O-])c1ccc(/C=C/c2ccc3ccccc3[n+]2C)cc1`, the inhibition is -6.52%. The figure for `CN(C)c1ccc(/C=C/c2nc3ccccc3c(=O)[nH]2)cc1` is -10.6%. For the molecule `CC[n+]1c(SC)ccc2cc(OC)ccc21`, the inhibition was -5.15%. `CN(C)c1ccc(/C=C/c2ccc3ccccc3n2)cc1`: the inhibition was -37.5%. `CC[n+]1c(/C=C/c2ccc(OC(C)=O)c(OC)c2)ccc2ccccc21`: the inhibition is 18.9%.

Consider `CC[n+]1cc(C)ccc1/C=C/c1ccc(N(C)C)cc1`, for which the inhibition was -3.01%. The figure for `C[n+]1c(/C=C/c2ccc3c(c2)OCO3)ccc2ccccc21` is 8.1%; for `CC[n+]1c(/C=C/c2ccc(OC)c(OC)c2)ccc2ccccc21` it is 3.91%. For `O=C(Nc1nc2ccccc2[nH]1)NC1CCCCC1`, the inhibition is -9.13%. Regarding `O=C(N/C=N/OCc1ccc(Cl)cc1Cl)NOCc1c(Cl)cccc1Cl`, the inhibition is -13.6%.

On to `Cc1ccc(S(=O)(=O)NCC(c2ccc3c(c2)OCO3)N2CCN(c3ccccc3)CC2)cc1` (stereo not drawn), for which the inhibition was -19.9%. Take `Cc1[nH]c(C)c(S(=O)(=O)NCc2ccccc2Cl)c1C(=O)N1CCCC1`: the inhibition is 9.96%.

As for `c1csc(C(c2nnnn2C2CCCC2)N2CCOCC2)c1` (stereo not drawn), the inhibition was 5.59%. As to `O=C(CCNC(=O)c1ccccc1Cl)Nc1ccccc1N1CCCC1`, the inhibition was -8.83%. With `O=C(NCCN1CCOCC1)c1noc2c1CCc1ccccc1-2`, the inhibition was 1.97%. On to `CCCCCN1C(=O)Cn2c(nc3ccccc3c2=O)C1C` (stereo not drawn), for which the inhibition was 4.12%. As for `Cc1noc(/C=C/N(C)C)c1S(=O)(=O)N1CCN(c2ccc(F)cc2)CC1`, the figure is 4.41%; as for `CC[n+]1ccccc1/C=C/c1ccc(N(C)C)cc1`, 8%; as for `CN(C)c1ccc(/C=C/c2cc[n+](C)c3ccccc23)cc1`, 58.9%.

For `COC(=O)c1ccc(CNC(=O)c2sccc2-c2ccccc2)cc1`, the inhibition is 4.96%. `COc1ccc2[nH]c3c(=O)n4c(nc3c2c1)SCC4`: the inhibition is -0.07%. With `CCCCc1ccc(NS(=O)(=O)c2cccc(C(=O)N3CCNC(=O)C3)c2)cc1`, the inhibition is 0.4%. For the molecule `Clc1ccc2c(NNc3ccccc3Cl)ccnc2c1`, the inhibition was 6.7%. For the molecule `Oc1ccc(Nc2ccnc3cc(Cl)ccc23)cc1`, the inhibition was 3.37%. As for `N/C(=N\N=C\c1ccc2c(c1)OCO2)SC1CC(=O)N(c2ccc(C(=O)O)cc2)C1=O` (stereo not drawn), the inhibition was 1.14%. The figure for `Cc1ccc(Nc2nc(N3CCOCC3)c3ccccc3n2)cc1` is 5.53%; for `Fc1ccc(Nc2nc(N3CCOCC3)c3ccccc3n2)cc1` it is 4.75%; for `CCCOc1ccc(C(=O)NCCN2CCOCC2)cc1` it is -8.97%.

As for `O=C1C2C3CCCC3=C3CCCC3C2C(=O)N1c1ccc(F)cc1` (stereo not drawn), the inhibition is -3.36%. In the case of `CCOc1ccc(NS(=O)(=O)c2ccc(-c3cnc(C4CC4)o3)cc2)cc1`, the inhibition was -5.05%. For the molecule `CCSc1nnc(CNc2ccc(C)cc2)n1C`, the inhibition is -3.37%. Regarding `Oc1ccc(/C=N/N(Cc2ccccc2)c2ccccc2)c(O)c1O`, the inhibition is 19.2%. As for `Oc1ccc(/C=N/N(c2ccccc2)c2ccccc2)cc1O`, the figure is 1.06%. Turning to `COc1ccc(CCC(=O)N(C)CC(=O)Nc2cc(C)ccc2C)cc1`, the inhibition was -11.1%. On to `CC(C)OC(=O)c1cc(NC(=O)C2C3C=CC(O3)C2C(=O)O)cc(C(=O)OC(C)C)c1` (stereo not drawn), for which the inhibition was 6.16%.

For the molecule `O=C1[C@H]2[C@@H](C(=O)N1c1cccc3ccccc13)C1(C(=O)c3ccccc3C1=O)N1CCC[C@@H]21`, the inhibition is -0.49%. As to `COc1nc(C)nc(NC(=O)NS(=O)(=O)c2ccccc2Cl)n1`, the inhibition is -15.1%. As for `COc1cc(OC)nc(NC(=O)NS(=O)(=O)c2ccccc2Cl)n1`, the inhibition was -10.9%. Take `CCc1ccc(/C(C)=N/NC(=O)c2ccccn2)cc1`: the inhibition is -11.6%. As for `C/C(=N\NC(=O)c1cccc2ccccc12)c1cccnc1`, the inhibition was -8.98%. As for `C/C(=N\NC(=O)c1ccccc1OCc1ccc(F)cc1)c1ccccn1`, the figure is -7.95%. As for `O=C(NCCNC(=O)c1ccccc1F)c1ccccn1`, the figure is -7.82%; as for `C/C(=N\NC(=O)c1cccc2ccccc12)c1cccs1`, -0.84%. In the case of `C/C(=N/NC(=O)c1ccccn1)c1ccc(O)cc1`, the inhibition is -1.61%.

On to `C/C(=N\NC(=O)c1cccc(Br)c1)c1cccnc1`, for which the inhibition is 0.75%.

As for `C/C(=N\NC(=O)c1ccccc1)c1cccc(Br)c1`, the inhibition is 3.22%.

Usually inhibition stands for the change of the read-out against control, counted positive when it falls.
